# According to PubChem BioAssay:
# Active and inactive are the calls of the source.
# Legend:
# [1] = system: Plasmodium falciparum Sir2 (PF13_0152, Sir2A); assay: Plasmodium falciparum Sir2A binding compounds – biochemical, small-molecule microarray, 635 nm fluorescence, primary screen (AID 1098); settings: fluorescence 635 nm, higher = more signal;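 note: score merges spot fluorescence intensity with its signal-to-noise ratio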
# [2] = probe aDKK1 binding to arrayed compounds – biochemical, biotinylated probe, 635/667 nm fluorescence, primary screen (AID 1099); settings: small-molecule microarray, higher = more signal;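 note: score merges 667nm spot fluorescence with signal to noise across triplicate slides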
# [3] = probe aCHRDL2 binding to arrayed compounds – biochemical, biotinylated probe, 635/667 nm fluorescence, primary screen (AID 1100); settings: small-molecule microarray, higher = more signal
# [4] = change in splice reporter luminescence, either direction, cell-based, HEK293, spliceosome inhibition project, primary screen (AID 1101); settings: HEK293 splicing luciferase reporter, 24 h, higher = more signal, called active from +8 up or from −8 down;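 note: HEK293 cells carrying a splicing-competent luciferase reporter gene; test concentration not given here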
# [5] = target: Fibroblast growth factor 10 (Homo sapiens) (UniProt O15520); assay: compounds binding fibroblast growth factor 10 – biochemical, small-molecule microarray, 635 nm fluorescence, primary screen (AID 1102); settings: FGF10 binding, fluorescence 635 nm, higher = more signal
# [6] = system: glycogen synthase kinase-3 (GSK3A per assay name; protocol says GSK3B); assay: compounds binding glycogen synthase kinase-3 – biochemical, small-molecule microarray, 635 nm fluorescence, GSK3A, primary screen (AID 1103); settings: fluorescence 635 nm, higher = more signal; note: the record names both GSK3A and GSK3B
# [7] = target: Epidermal growth factor receptor (Homo sapiens) (UniProt P00533); assay: compounds binding epidermal growth factor receptor – biochemical, small-molecule microarray, 635 nm fluorescence, primary screen (AID 1104); settings: EGFR binding, higher = more signal;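 note: score merges 667 nm emission intensity with spot signal to noise over triplicate slides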
# [8] = target: Follistatin-related protein 3 (Homo sapiens) (UniProt O95633); assay: compounds binding follistatin-related protein 3 – biochemical, small-molecule microarray, 635 nm fluorescence, primary screen (AID 1105); settings: FSTL3 binding, higher = more signal;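 note: score merges emission near 667 nm and signal to noise per printed spot across three slides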
# [9] = target: Dickkopf-related protein 1 (Homo sapiens) (UniProt O94907); assay: small molecules binding DKK1 protein – biochemical, small-molecule microarray, 635 nm fluorescence scan, primary screen (AID 1106); settings: higher = more signal;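 note: score merges emission near 667 nm with signal to noise over three replicate slides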
# [10] = system: Inhibin beta A chain (activin A); assay: small molecules binding activin A – biochemical, small-molecule microarray, 635 nm fluorescence scan, primary screen (AID 1107); settings: INHBA, higher = more signal;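 note: mouse activin A protein probed at 4.33 µg/mL on printed slides; score merges bound-protein fluorescence near 667 nm with spot signal-to-noise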
# [11] = system: Human papillomavirus type 1a protein E7 (residues 44-93); assay: small molecules binding HPV E7 44-93 – biochemical, small-molecule microarray, residues 44-93, 635 nm fluorescence, primary screen (AID 1108); settings: fluorescence 635 nm, higher = more signal;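 note: E7 fragment applied at 1 µg/mL in TBST for 1 h at 4 C; score combines spot fluorescence with its signal to noise ratio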
# [12] = hepatitis C replication reporter changes, two-sided – Huh7 cells, luciferase reporter, HCV replication inhibitor project, primary screen (AID 1109); settings: Huh7 HCV replicon luciferase reporter, 48 h; higher = more signal;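 note: huh7 hepatoma cells harbouring a luciferase neomycin HCV replicon reporter; luciferase luminescence as measure of HCV replicon replication; test concentration not given here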
# [13] = target: Left-right determination factor 2 (Homo sapiens) (UniProt O00292); assay: small molecules binding LEFTY2 protein – biochemical, small-molecule microarray, 635 nm fluorescence scan, primary screen (AID 1110); settings: higher = more signal
# [14] = target: Calmodulin-1 (Homo sapiens) (UniProt P0DP23); assay: small molecules binding calmodulin-1 with EGTA – biochemical, small-molecule microarray, Cy5-labelled CALM1, profiling panel (AID 1111); settings: Cy5-CALM1 binding fluorescence, higher = more signal;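 note: labelled calmodulin applied in Tris saline Tween buffer holding calcium plus EGTA and DTT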
# [15] = target: Calmodulin-1 (Homo sapiens) (UniProt P0DP23); assay: small molecules binding Ca-loaded calmodulin-1 – biochemical, small-molecule microarray, Cy5-labelled CALM1, plus calcium, artefact control for SMM control-protein annotation, profiling panel (AID 1112); settings: Cy5-CALM1 binding fluorescence, higher = more signal;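 note: score merges spot fluorescence with signal to noise from triplicate slides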
# [16] = probe aWnt5a binding to arrayed compounds – biochemical, biotinylated probe, 635/667 nm fluorescence, primary screen (AID 1113); settings: small-molecule microarray, higher = more signal;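 note: score merges 667 nm fluorescence intensity with signal-to-noise per printed feature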
# [17] = probe aShh binding to arrayed compounds – biochemical, biotinylated probe, 635/667 nm fluorescence, primary screen (AID 1114); settings: small-molecule microarray, higher = more signal;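 note: probe is biotin-labelled aShh protein from a stem cell growth factor screen; measures binding of labelled protein to compounds printed on the slide; score merges feature fluorescence at 667 nm with signal-to-noise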
# [18] = probe aNog binding to arrayed compounds – biochemical, biotinylated probe, 635/667 nm fluorescence, primary screen (AID 1115); settings: small-molecule microarray, higher = more signal;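 note: probe is biotinylated aNog protein used at 0.15 µg/mL for 1 h at 4 C; z-score combines 667 nm fluorescence of each spot with its signal to noise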
# [19] = target: Torsin-1A-interacting protein 1 (Homo sapiens) (UniProt Q5JTV8); assay: compound microarray binding of lysate hLAP1 – cell lysate, small-molecule microarray, COS7 lysate, 635/667 nm fluorescence, primary screen (AID 1116); settings: 635 nm fluorescence, higher = more signal
# [20] = target: Alpha-bungarotoxin (Bungarus multicinctus) (UniProt P60615); assay: compounds binding labelled alpha-BTX control protein – biochemical, small-molecule microarray, Alexa647 label, 635/667 nm fluorescence, artefact control for SMM control protein annotation, profiling panel (AID 1117); settings: alpha-BTX-A647 binding fluorescence, higher = more signal
# Alpha-bungarotoxin (Bungarus multicinctus), sequence (P60615 whole entry, looked up): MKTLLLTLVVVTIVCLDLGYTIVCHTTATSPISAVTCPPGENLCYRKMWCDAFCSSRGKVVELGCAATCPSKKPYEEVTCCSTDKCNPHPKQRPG
# Fibroblast growth factor 10 (Homo sapiens), sequence (O15520 whole entry, looked up): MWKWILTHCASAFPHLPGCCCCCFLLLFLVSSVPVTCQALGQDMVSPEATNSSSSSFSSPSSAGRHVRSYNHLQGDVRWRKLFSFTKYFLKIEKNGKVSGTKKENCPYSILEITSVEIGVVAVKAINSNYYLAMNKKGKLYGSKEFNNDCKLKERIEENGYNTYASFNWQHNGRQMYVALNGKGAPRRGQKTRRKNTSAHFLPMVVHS
# Left-right determination factor 2 (Homo sapiens), sequence (O00292 whole entry, looked up): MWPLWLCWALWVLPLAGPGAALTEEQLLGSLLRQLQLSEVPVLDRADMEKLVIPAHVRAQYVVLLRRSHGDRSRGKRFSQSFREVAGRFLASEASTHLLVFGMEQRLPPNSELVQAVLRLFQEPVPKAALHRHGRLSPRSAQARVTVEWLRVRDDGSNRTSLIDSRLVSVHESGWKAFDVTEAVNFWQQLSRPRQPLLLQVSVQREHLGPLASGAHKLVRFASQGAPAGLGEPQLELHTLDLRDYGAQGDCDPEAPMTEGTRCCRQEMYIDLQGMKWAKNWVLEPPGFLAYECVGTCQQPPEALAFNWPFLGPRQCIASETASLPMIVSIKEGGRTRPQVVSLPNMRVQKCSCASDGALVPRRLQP
# Epidermal growth factor receptor (Homo sapiens), sequence (P00533 whole entry, looked up): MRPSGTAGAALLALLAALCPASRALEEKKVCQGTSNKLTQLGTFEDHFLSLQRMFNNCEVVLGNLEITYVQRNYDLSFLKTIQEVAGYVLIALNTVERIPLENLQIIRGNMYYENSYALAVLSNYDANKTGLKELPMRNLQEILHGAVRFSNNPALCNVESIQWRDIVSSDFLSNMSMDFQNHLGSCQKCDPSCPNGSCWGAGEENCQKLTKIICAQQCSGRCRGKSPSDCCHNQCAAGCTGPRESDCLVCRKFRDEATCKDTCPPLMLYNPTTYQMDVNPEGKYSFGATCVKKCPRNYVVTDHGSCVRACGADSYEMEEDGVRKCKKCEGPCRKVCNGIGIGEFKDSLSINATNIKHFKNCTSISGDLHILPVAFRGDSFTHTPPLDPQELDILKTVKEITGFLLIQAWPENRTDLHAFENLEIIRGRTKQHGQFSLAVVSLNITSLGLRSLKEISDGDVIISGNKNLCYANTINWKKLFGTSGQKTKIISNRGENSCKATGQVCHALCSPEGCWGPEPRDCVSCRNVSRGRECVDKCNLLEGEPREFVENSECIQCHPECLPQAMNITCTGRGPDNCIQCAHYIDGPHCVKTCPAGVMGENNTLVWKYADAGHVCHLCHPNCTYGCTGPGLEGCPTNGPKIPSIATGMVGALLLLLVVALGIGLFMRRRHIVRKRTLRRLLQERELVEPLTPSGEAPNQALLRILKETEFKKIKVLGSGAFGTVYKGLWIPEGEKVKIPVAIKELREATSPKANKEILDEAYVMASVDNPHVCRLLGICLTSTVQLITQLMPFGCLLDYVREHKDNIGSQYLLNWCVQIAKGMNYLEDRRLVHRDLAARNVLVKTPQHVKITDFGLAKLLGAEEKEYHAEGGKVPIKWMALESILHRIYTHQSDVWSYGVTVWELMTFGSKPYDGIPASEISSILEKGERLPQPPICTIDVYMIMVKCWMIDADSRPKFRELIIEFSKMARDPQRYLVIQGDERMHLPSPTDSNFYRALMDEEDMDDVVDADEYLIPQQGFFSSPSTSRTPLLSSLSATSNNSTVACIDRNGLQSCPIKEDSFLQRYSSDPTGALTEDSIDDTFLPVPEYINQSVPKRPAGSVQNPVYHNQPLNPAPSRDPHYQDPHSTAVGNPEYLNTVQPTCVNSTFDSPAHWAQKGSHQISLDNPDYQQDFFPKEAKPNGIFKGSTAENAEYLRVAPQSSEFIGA
# Dickkopf-related protein 1 (Homo sapiens), sequence (O94907 whole entry, looked up): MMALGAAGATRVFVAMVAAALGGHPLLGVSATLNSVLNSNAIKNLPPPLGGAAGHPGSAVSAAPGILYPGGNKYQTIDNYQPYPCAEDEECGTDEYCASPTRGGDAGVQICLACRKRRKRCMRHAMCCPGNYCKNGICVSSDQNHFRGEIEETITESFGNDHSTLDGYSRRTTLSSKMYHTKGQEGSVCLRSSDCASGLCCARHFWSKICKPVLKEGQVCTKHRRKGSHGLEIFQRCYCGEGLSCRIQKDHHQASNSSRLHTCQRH
# Follistatin-related protein 3 (Homo sapiens), sequence (O95633 whole entry, looked up): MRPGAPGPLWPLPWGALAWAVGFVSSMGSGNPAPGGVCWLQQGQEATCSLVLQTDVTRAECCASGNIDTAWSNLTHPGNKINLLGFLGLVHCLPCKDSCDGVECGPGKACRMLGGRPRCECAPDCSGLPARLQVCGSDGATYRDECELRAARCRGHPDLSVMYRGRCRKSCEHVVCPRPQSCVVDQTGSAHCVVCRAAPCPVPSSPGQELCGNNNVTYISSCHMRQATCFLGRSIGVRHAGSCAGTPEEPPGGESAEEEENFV
# Torsin-1A-interacting protein 1 (Homo sapiens), sequence (Q5JTV8 whole entry, looked up): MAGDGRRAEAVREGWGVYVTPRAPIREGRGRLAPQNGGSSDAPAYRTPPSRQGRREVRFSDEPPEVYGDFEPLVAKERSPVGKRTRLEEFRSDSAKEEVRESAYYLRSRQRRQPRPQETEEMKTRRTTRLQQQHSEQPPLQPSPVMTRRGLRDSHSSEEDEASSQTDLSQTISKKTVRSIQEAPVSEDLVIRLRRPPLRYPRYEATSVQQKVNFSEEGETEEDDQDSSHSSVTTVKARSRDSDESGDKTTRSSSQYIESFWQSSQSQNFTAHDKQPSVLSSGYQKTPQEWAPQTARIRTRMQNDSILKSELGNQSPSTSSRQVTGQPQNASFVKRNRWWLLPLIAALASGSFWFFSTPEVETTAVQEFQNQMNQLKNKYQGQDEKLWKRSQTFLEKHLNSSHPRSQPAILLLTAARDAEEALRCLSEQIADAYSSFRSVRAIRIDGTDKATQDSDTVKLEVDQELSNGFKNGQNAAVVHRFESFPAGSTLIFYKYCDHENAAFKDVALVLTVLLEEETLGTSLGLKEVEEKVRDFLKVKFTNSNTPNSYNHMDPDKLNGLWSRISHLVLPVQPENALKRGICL
SMILES,composite z-score [1],composite z-score [2],composite z-score [3],z-score [4],composite z-score [5],composite z-score [6],composite z-score [7],composite z-score [8],composite z-score [9],composite z-score [10],composite z-score [11],z-score [12],composite z-score [13],composite z-score [14],composite z-score [15],composite z-score [16],composite z-score [17],composite z-score [18],composite z-score [19],composite z-score [20]
CCC[C@@H]1C[C@@]1(CCC)[C@@H](NC(=O)c1ccccc1)c1cccc(Cl)c1,-0.12,2,0.958,0.444 (inactive),0.905,1.09,0.446,0.644,-0.202,1.08,1.37,-0.75,-0.278,1.97,1.43,1.09,1.35,0.311,1.04,1.74
O=C(OCc1ccccc1)C1=CCC2c3[nH]c4ccccc4c3C(=O)C1N2S(=O)(=O)c1ccccc1[N+](=O)[O-] (stereo not given),1.42,0.332,0.381,-0.00197 (inactive),1.33,1.32,0.727,1.42,0.109,0.618,1.42,-2.6,0.831,0.418,-0.369,0.0597,0.14,-0.549,0.432,0.584
CCOC(=O)C[C@H]1[C@H](OC(=O)c2ccccc2-c2ccccc2)[C@@H](NC(=O)CC(C)C)c2cc(OCCCO)ccc2N1C(=O)Cc1ccc(OC)cc1,0.0681,-0.235,0.0198,-0.284 (inactive),0.215,-0.199,-0.0484,-0.305,-0.239,0.328,-0.0946,-1.25,-0.262,-0.0904,-0.265,-0.0953,0.199,-0.326,0.784,-0.213
CN1C(=O)C2C=CC(C(O)C#Cc3ccccc3)N(N3CCCCC3)C2C1=O (stereo not given),1.68,1.01,1.09,0.762 (inactive),0.945,0.216,0.568,0.731,0.0369,1.18,-1.16,-0.451,0.414,1.19,0.657,0.234,0.668,0.564,0.494,1.04
CC(C)C(CO)N1C(=O)[C@@H]2C3C(=O)OCCC/C=C\[C@H]3OC23C=CCN(CCN2CCOCC2)C(=O)[C@@H]13 (stereo not given in full),-0.768,-0.355,-0.45,0.963 (inactive),0.0971,0.0585,-0.203,0.0915,0.284,0.88,-0.729,0.0618,0.0228,-0.799,-0.386,-0.0529,-0.209,-0.238,1.38,-1.6
O=C(c1ccccc1)N1C(=O)[C@]2(COC(c3ccc(OCCCO)cc3)=N2)Cc2ccccc21,1.7,0.688,0.784,0.00817 (inactive),1.07,1.32,0.218,1.23,0.427,0.424,1.04,-1.14,0.448,1.8,0.106,-0.0303,-0.321,1.13,1.84,2.29
O=C1[C@@]23C=C(Br)[C@H](C[C@@H]2CCOC3)[C@@]12CO2,0.204,-0.327,-0.478,0.149 (inactive),0.254,0.329,0.442,0.473,0.485,0.684,0.364,-2.17,0.459,-0.206,-0.657,-0.0585,0.151,-0.303,1.53,0.331
COC(=O)[C@H](Cc1ccccc1)N1CC2=C[C@@H](C3CC3)n3c(=O)n(C)c(=O)n3[C@H]2[C@@H]1[C@@H](O)Cc1ccccc1,0.711,-0.412,-0.5,-0.515 (inactive),0.617,0.658,0.217,0.868,0.312,0.289,1.35,-1.08,0.41,-0.319,0.0057,-0.0718,-0.0035,0.0121,0.685,-0.0518
CCC(CC)C(O)C1C=CC2C(=O)NC(=O)C2N1Nc1ccc(Cl)cc1Cl (stereo not given),1.28,0.921,1,1.6 (inactive),0.626,0.451,-0.304,0.934,-0.267,0.764,0.672,-0.759,-0.46,1.93,1.15,-0.12,0.234,-0.452,0.247,1.05
C=C(CCCC)/C(=C/C[C@H](OC(C)=O)c1ccccc1OCCO)c1cc(C(=O)OC)ccc1OC,1.3,-0.231,-0.285,-0.616 (inactive),0.143,-0.0368,-0.184,-0.154,-0.358,1.12,0.0187,-2.06,-0.264,-0.621,-0.803,-0.12,0.0048,-0.0184,0.233,0.439
COC(=O)[C@@]1(Cc2ccc(OC)cc2)[C@H]2c3cc(C(=O)N4CCCC4)n(Cc4ccc(O)c(OC)c4)c3C[C@H]2CN1C(=O)c1ccccc1,1.18,1.92,1.39,-1.15 (inactive),0.511,0.164,0.207,0.282,0.0115,-0.0478,0.425,-1.78,-0.114,2.7,0.957,0.755,1.04,2.35,3.25,1.25
